Records with an inconclusive call do not appear. The source made the active and inactive calls. Calls come from the whole dose curve; as a rule, active = well fitted curve in the direction sought with a large enough effect in the repeat runs; inconclusive = weak or mixed curves; inactive = no such curve, though single readings can be large; an effect the other way counts as inactive or inconclusive.
What was measured:
[1] = qHTS RealTime-Glo MT Cell Viability Assay in HEK293 cells - 32 hour (AID 1224868); note: top concentration of the series differs between compounds; nearly all actives have a fitted effect of over 50% in size
Summary of the method: (§1)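 HEK293 cells were seeded at 600 cells/well together with NanoLuc luciferase and cell-permeant prosubstrate, preincubated 5 h at 37 C/5% CO2, then given compound in DMSO by pintool. Luminescence from viable-cell prosubstrate reduction was read repeatedly over 40 h.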

[2] = A CellTox Green Cytotoxicity Assay to monitor cytotoxicity in HEK293 cells - 0 hour (AID 1224869); note: nearly all actives have a fitted effect of over 50% in size
Summary of the method: (§2)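 Each value comes from one timepoint of a single continuous run in which HEK293 cells with CellTox Green were exposed to compound for up to 40 h at 37 C, dye fluorescence rising with cell death.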

[3] = qHTS RealTime-Glo MT Cell Viability Assay in HepG2 cells - 40 hour (AID 1224870); note: nearly all actives have a fitted effect of over 50% in size
Summary of the method: (§3)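 HepG2 cells (600/well) mixed with RealTime-Glo MT reagent, settled 5 h at 37 C/5% CO2 before compound addition. Nonlytic NanoLuc luminescence from viable-cell prosubstrate reduction read repeatedly during 40 h treatment at 37 C.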

[4] = A CellTox Green Cytotoxicity Assay to monitor cytotoxicity in HEK293 cells - 40 hour (AID 1224871); note: nearly all actives have a fitted effect of over 45% in size
Summary of the method: as §2

[5] = qHTS RealTime-Glo MT Cell Viability Assay in HEK293 cells - 16 hour (AID 1224872); note: top concentration of the series differs between compounds; nearly all actives have a fitted effect of over 50% in size
Summary of the method: as §1

[6] = qHTS RealTime-Glo MT Cell Viability Assay in HepG2 cells - 8 hour (AID 1224873); note: nearly all actives have a fitted effect of over 55% in size
Summary of the method: as §3

[7] = qHTS RealTime-Glo MT Cell Viability Assay in HEK293 cells - 40 hour (AID 1224874); conditions: RealTime-Glo luminescence; max response: stronger effect = lower value; note: nearly all actives have a fitted effect of over 50% in size
Summary of the method: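 qHTS format; HEK293 cells with NanoLuc/prosubstrate reagent, 37 C/5% CO2 for 5 h pre-dosing; compounds 23 nL in DMSO; luminescence at each time point reflects viable cells.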

[8] = qHTS RealTime-Glo MT Cell Viability Assay in HepG2 cells - 24 hour (AID 1224867); note: nearly all actives have a fitted effect of over 50% in size
Summary of the method: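 HepG2 cells were seeded at 600 cells/well together with NanoLuc luciferase and a cell-permeant prosubstrate, preincubated 5 h at 37 C/5% CO2, then pin-dosed with compounds in DMSO. Nonlytic luminescence from viable cells was read at each time point.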

[9] = A CellTox Green Cytotoxicity Assay to monitor cytotoxicity in HEK293 cells - 24 hour (AID 1224875); note: series mostly up to about 77 µM; nearly all actives have a fitted effect of over 45% in size
Summary of the method: as §2
% is set by controls: 0 for no effect and ±100 for the full control effect.

C=CCCCCCCCCCCC
inactive: activity change, negative = cytotoxic [1] 7.22% [at 6.97 µM] | cytotoxicity [2] 3.23% [at 6.97 µM] | activity change, negative = cytotoxic [3] -0.414% [at 6.97 µM] | cytotoxicity increase [4] 0.236% [at 6.97 µM] | activity change, negative = cytotoxicity [5] 6.31% [at 6.97 µM] | viability change, negative = cytotoxic [6] 1.47% [at 6.97 µM] | max response [7] 6.19%

c1ccc(CNc2ncnc3nc[nH]c23)cc1
inactive: outcome [8] | Potency [2] | outcome [3] | Potency [4] | outcome [6] | Potency [9]

BrC/C=C/CBr
inactive: activity change, negative = cytotoxic [1] -0.679% [at 15.8 µM] | cytotoxicity [2] 0.203% [at 15.8 µM] | activity change, negative = cytotoxic [3] -1.8% [at 15.8 µM] | cytotoxicity increase [4] 1.51% [at 15.8 µM] | activity change, negative = cytotoxicity [5] 1.42% [at 15.8 µM] | viability change, negative = cytotoxic [6] 2.32% [at 15.8 µM] | max response [7] -1.67% | activity change [9] 2.67% [at 15.8 µM, stronger effect = higher value]

CCOc1ccc(NC(=O)OC(C)C)cc1OCC
inactive: outcome [8] | Potency [2] | outcome [3] | Potency [4] | Potency [5] | outcome [6] | Potency [9]

Cc1ccc2c(c1)c1c3n2CCNC3CCC1 (centres undefined)
inactive: Potency [1] | outcome [3] | Potency [4] | Potency [5] | outcome [6] | max response [7] 0.813% | Potency [9]

NS(=O)(=O)c1cc2c(cc1Cl)NC(C(Cl)Cl)NS2(=O)=O (centres undefined)
inactive: outcome [8] | Potency [1] | outcome [3] | Potency [5] | outcome [6] | max response [7] 2.25% | Potency [9]

Nc1ccnc(=O)[nH]1
inactive: Potency [1] | Potency [2] | outcome [3] | Potency [5] | outcome [6] | max response [7] 4.83% | Potency [9]

CCCC(C)CC (centres undefined)
inactive: Potency [1] | Potency [2] | outcome [3] | Potency [5] | outcome [6] | max response [7] 1.42% | Potency [9]

COCC(=O)Nc1c(I)c(C(=O)NCC(O)CO)c(I)c(C(=O)N(C)CC(O)CO)c1I (centres undefined)
inactive: outcome [8] | Potency [2] | outcome [3] | Potency [4] | outcome [6] | Potency [9]

CC1(N)CCC(C(C)(C)N)CC1 (centres undefined)
inactive: Potency [1] | Potency [2] | outcome [3] | Potency [4] | Potency [5] | outcome [6] | Potency [9]

CCCCCCCCCCCCOC(C)=O
inactive: outcome [8] | Potency [2] | outcome [3] | Potency [5] | outcome [6] | Potency [9]

CN(C)CCCNCCC#N
inactive: Potency [1] | Potency [2] | outcome [3] | Potency [4] | Potency [5] | outcome [6] | max response [7] 6.65% | Potency [9]

CCCCC(CC)C(=O)OC(C)C (centres undefined)
inactive: Potency [1] | Potency [2] | outcome [3] | outcome [6] | max response [7] 3.8% | Potency [9]

CC(=O)OC(C)(C)Cc1ccccc1
inactive: Potency [1] | Potency [2] | outcome [3] | outcome [6] | max response [7] 6.53%
